Assay results reported in PubChem BioAssay.
The source made the active and inactive calls. Unless noted, how the calls were made is not given here.

Experiments:
[1] = system: Wnt5a (protein binding on small-molecule microarray); experiment: small molecules binding Wnt5a protein – biophysical, small-molecule microarray, 635/667 nm fluorescence, primary screen (AID 1142); details: 635 nm fluorescence, higher = more signal;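 further: fluorescence read at 667 nm with signal to noise per printed feature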
[2] = ATP-based viability of Huh7 replicon cells – cell-based, CellTiter-Glo luminescence, basal, 48 h, cytotoxicity control for HCV replication inhibitor project, primary screen (AID 1143); details: higher = more signal, called active from +8 up or from −8 down;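 further: Huh7 hepatoma cells carrying a hepatitis C replication reporter with no stimulus; test concentration not given here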
[3] = Pseudomonas biofilm growth suppression – PAO1 strain, BacTiter-Glo luminescence, LB-PBS, primary screen (AID 1144); details: P. aeruginosa PAO1 biofilm, 12 h, higher = more signal
[4] = basal CRE-LacZ reporter activity in PC12 – cell-based, unstimulated, primary screen (AID 1145); details: no forskolin, luminescence, 4.5 h, higher = more signal, called active from +8 up or from −8 down
[5] = forskolin-driven CRE-LacZ activity in PC12 – cell-based, CRE-LacZ reporter, forskolin-stimulated, primary screen (AID 1146); details: luminescence, 4.5 h, higher = more signal, called active from +8 up or from −8 down;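 further: PC12 cells with 6xCRE LacZ reporter stimulated by forskolin 10 µM; beta-galactosidase reporter signal reflecting CREB driven transcription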
[6] = target: Streptavidin (Streptomyces avidinii) (UniProt P22629); experiment: compounds binding control protein streptavidin – biophysical, small-molecule microarray, 635/667 nm fluorescence, artefact control for SMM compound annotation, primary screen (AID 1147); details: higher = more signal;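 further: signal reflects streptavidin binding to arrayed compounds as a control protein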
Chain of Streptavidin (Streptomyces avidinii) (P22629 whole entry, looked up): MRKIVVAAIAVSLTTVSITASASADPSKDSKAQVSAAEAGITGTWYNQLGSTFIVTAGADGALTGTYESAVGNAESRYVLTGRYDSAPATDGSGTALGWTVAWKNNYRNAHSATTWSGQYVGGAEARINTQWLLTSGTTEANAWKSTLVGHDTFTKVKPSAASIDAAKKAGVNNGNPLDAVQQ

[7] = probe aInhba binding on compound microarray – biochemical, small-molecule microarray, 635/667 nm fluorescence, primary screen (AID 1148); details: higher = more signal;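 further: score merges 667nm spot fluorescence with signal-to-noise for antibody binding to printed compounds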
Torsin-1A (Homo sapiens) [8] = target: Torsin-1A (Homo sapiens) (UniProt O14656); experiment: TOR1A wild-type binding on microarray – cell lysate, small-molecule microarray, lysate, 635/667 nm, primary screen (AID 1149); details: COS7 hTOR1A-WT lysate, 635 nm fluorescence, higher = more signal
Chain of Torsin-1A (Homo sapiens) (O14656 whole entry, looked up): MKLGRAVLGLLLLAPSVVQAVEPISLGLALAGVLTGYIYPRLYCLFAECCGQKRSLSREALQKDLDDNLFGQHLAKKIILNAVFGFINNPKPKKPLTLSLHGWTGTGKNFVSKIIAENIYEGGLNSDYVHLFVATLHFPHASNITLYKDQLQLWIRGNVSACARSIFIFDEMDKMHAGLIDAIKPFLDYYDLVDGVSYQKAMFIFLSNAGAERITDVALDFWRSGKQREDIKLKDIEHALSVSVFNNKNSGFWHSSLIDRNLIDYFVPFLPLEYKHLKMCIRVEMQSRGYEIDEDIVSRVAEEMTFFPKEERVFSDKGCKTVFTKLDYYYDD

Torsin-1A (Homo sapiens) [9] = target: Torsin-1A (Homo sapiens) (UniProt O14656); experiment: torsin A mutant lysate binding on microarrays – cell lysate, small-molecule microarray, COS7 lysate, 635/667 nm fluorescence, primary screen (AID 1150); details: COS7 hTOR1A mutant lysate, 635 nm fluorescence, higher = more signal;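 further: score pools 667 nm emission and signal to noise measuring lysate protein binding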
[10] = system: Sonic hedgehog protein (Shh); experiment: Sonic hedgehog microarray binding compounds – biochemical, small-molecule microarray, 635/667 nm fluorescence, primary screen (AID 1151); details: 635 nm fluorescence, higher = more signal;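 further: Shh protein binding to compounds spotted on small-molecule microarray slides; score combines spot fluorescence intensity with signal-to-noise across triplicate slides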
[11] = optical density shifts of acrAB sulA E. coli – strain DRC41, OD650, 48 h, E. coli filamentation inducer project, primary screen (AID 1152); details: higher = more signal, called active from +8 up or from −8 down;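 further: E. coli MC1000 strain DRC41 lacking acrAB efflux pump and sulA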
[12] = probe aLefty1 binding on compound microarray – biochemical, small-molecule microarray, 635/667 nm fluorescence, primary screen (AID 1153); details: higher = more signal;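 further: score merges spot fluorescence with signal-to-noise ratio from the scanned slide images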
[13] = plasmodial surface anion channel blockers, osmotic lysis – cell-based, P. falciparum Indochina, OD700, 1 h, primary screen (AID 1154); details: P. falciparum Indochina infected RBC osmotic lysis, higher = more signal, called active from +8 up or from −8 down
[14] = plasmodial surface anion channel blockers, osmotic lysis – cell-based, P. falciparum Indochina, OD700, 2 h, primary screen (AID 1155);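 further: lysis reports solute entry through the parasite surface anion channel PSAC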; details: P. falciparum Indochina infected erythrocytes, higher = more signal, called active from +8 up or from −8 down
[15] = changes in parasitized red cell lysis, either direction – P. falciparum Indochina, OD700, 3 h, PSAC antagonist project, primary screen (AID 1156); details: P. falciparum-infected erythrocytes, osmotic lysis, higher = more signal, called active from +8 up or from −8 down
[16] = plasmodial surface anion channel blockers, osmotic lysis – cell-based, P. falciparum Indochina, OD700, 18 h, primary screen (AID 1157); details: P. falciparum Indochina infected erythrocytes, osmotic lysis OD700, 18 h; higher = more signal, called active from +8 up or from −8 down
[17] = S6 kinase pathway phospho-S6 level changes – cell-based, A549, cytoblot, luminescence, serum-stimulated, primary screen (AID 1158); details: 5 h, higher = more signal;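 further: serum-stimulated A549 lung adenocarcinoma cells; signal is phosphorylated S6 detected by cytoblot immunostaining with HRP secondary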
[18] = target: NADPH oxidase 2 (Homo sapiens) (UniProt P04839); experiment: compounds shifting NOX2 Amplex Red fluorescence – cell-based, HEK293-NOX2, PMA-stimulated, NOX inhibitor project, primary screen (AID 1159); details: 45 min, higher = more signal, called active from +8 up or from −8 down; further: test concentration not given here
Chain of NADPH oxidase 2 (Homo sapiens) (P04839 whole entry, looked up): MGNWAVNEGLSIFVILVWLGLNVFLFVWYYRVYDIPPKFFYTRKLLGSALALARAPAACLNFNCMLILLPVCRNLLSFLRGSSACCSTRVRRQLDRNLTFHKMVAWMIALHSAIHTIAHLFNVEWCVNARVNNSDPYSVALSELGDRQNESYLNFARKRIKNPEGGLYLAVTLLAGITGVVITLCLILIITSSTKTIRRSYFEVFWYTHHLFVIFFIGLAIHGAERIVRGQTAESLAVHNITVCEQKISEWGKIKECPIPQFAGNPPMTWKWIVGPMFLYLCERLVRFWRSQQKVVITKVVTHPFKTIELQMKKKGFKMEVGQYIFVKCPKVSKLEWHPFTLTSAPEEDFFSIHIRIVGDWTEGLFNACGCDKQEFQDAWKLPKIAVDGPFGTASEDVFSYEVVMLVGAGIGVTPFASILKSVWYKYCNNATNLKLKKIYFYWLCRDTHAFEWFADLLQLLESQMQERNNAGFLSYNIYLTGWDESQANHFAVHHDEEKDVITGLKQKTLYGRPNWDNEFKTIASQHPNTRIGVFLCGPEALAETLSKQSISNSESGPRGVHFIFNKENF

[19] = target: NADPH oxidase 4 (Homo sapiens) (UniProt Q9NPH5); experiment: compounds shifting NOX4 Amplex Red fluorescence – cell-based, HEK293-NOX4, tetracycline-induced, NOX inhibitor project, primary screen (AID 1160); details: HEK293-NOX4, Amplex Red H2O2 fluorescence, 45 min; higher = more signal, called active from +8 up or from −8 down
Chain of NADPH oxidase 4 (Homo sapiens) (Q9NPH5 whole entry, looked up): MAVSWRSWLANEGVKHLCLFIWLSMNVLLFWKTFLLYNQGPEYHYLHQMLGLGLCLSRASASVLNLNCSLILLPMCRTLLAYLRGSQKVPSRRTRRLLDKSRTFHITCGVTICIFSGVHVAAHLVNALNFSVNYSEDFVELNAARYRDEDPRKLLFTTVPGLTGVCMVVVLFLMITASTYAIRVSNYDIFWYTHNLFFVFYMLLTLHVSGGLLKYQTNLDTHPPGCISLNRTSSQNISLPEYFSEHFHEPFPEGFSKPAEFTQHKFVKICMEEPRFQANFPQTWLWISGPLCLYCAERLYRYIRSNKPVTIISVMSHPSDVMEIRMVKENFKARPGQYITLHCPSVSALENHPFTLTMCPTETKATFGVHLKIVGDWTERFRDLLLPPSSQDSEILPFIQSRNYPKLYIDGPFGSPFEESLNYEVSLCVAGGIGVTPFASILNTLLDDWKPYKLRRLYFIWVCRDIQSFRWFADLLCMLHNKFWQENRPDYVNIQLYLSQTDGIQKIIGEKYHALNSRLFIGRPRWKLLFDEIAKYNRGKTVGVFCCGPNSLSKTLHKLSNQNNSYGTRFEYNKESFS

[20] = target: NADPH oxidase 5 (Homo sapiens) (UniProt Q96PH1); experiment: compounds shifting NOX5 Amplex Red fluorescence – cell-based, HEK293-NOX5, NOX inhibitor project, primary screen (AID 1161); details: HEK293-NOX5, ionomycin, 45 min, higher = more signal
Chain of NADPH oxidase 5 (Homo sapiens) (Q96PH1 whole entry, looked up): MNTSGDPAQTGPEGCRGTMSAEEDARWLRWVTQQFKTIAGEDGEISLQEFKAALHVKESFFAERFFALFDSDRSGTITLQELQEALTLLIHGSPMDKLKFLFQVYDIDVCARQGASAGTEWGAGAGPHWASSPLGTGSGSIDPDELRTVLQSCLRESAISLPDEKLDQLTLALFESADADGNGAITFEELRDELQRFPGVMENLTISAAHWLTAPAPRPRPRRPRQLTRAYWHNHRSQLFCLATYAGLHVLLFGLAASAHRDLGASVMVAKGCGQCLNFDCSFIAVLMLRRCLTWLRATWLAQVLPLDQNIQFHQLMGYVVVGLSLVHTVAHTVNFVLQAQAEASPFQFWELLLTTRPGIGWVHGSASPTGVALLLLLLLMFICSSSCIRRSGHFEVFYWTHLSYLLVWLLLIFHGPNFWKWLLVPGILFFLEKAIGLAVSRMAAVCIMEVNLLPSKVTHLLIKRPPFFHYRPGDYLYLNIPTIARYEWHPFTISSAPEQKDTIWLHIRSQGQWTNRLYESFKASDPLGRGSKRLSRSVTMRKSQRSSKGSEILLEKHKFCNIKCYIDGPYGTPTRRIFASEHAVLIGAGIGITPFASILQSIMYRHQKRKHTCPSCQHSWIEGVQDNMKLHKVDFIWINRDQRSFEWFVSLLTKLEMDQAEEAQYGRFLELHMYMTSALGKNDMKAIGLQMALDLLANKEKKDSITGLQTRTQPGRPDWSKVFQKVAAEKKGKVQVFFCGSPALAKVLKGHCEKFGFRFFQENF

Row | Compound | composite z-score [1] | z-score [2] | z-score [3] | z-score [4] | z-score [5] | composite z-score [6] | composite z-score [7] | composite z-score (Torsin-1A (Homo sapiens) [8]) | composite z-score (Torsin-1A (Homo sapiens) [9]) | composite z-score [10] | z-score [11] | composite z-score [12] | z-score [13] | z-score [14] | z-score [15] | z-score [16] | z-score [17] | z-score [18] | z-score [19] | z-score [20]
1 | COC(=O)C(CC#Cc1ccc2c(c1)[C@]1(C(=O)N2)[C@H](C(=O)O)[C@H]2C(=O)O[C@H](c3ccccc3)[C@H](c3ccccc3)N2[C@@H]1c1ccccc1OCCO)C(=O)OC | 0.193 | -1.66 (inactive) | -0.292 (inactive) | 0.899 (inactive) | 2.92 (inactive) | 0.678 | 0.36 | 1.04 | 0.829 | 1.41 | -1.21 (inactive) | 0.658 | 4.19 (inactive) | 0.487 (inactive) | -5.95 (inactive) | -0.008 (inactive) | 0.029 | 1.37 (inactive) | -1.33 (inactive) | 1.19
2 | C=CCNC(=O)[C@H]1[C@@H]2C(=O)O[C@@H](c3ccccc3)[C@@H](c3ccccc3)N2[C@@H](c2ccccc2OCCO)[C@]12C(=O)N(C(=O)OCCOC)c1ccc(C#CC3=CCCCC3)cc12 | 0.356 | -4.73 (inactive) | 1.37 (inactive) | -0.333 (inactive) | 0.371 (inactive) | 1.08 | 0.423 | 1.02 | 0.798 | 0.826 | 0.687 (inactive) | 0.944 | 2.75 (inactive) | 1.32 (inactive) | -0.032 (inactive) | 0.725 (inactive) | -0.321 | 2.28 (inactive) | -0.678 (inactive) | 1.58
3 | C=CC1c2cc(O)c(OC)cc2CCN1Cc1sc2ccccc2c1Cl (stereo not given) | 0.252 | -3.81 (inactive) | 1.39 (inactive) | -0.114 (inactive) | 1.7 (inactive) | 1.57 | -0.295 | -0.425 | 0.257 | -0.0808 | -1.38 (inactive) | 0.268 | 17.9 (active) | 5.17 (inactive) | -0.604 (inactive) | 1.41 (inactive) | -0.248 | -4.21 (inactive) | -2.48 (inactive) | -2.08
4 | CC(C)N1C(=O)[C@@]2(c3ccc([N+](=O)[O-])cc3)CC(=O)N(C3CCCCC3)[C@@H]2c2ccc(CO)cc21 | -0.0311 | -0.311 (inactive) | -1.16 (inactive) | -0.464 (inactive) | -0.144 (inactive) | -0.196 | -0.045 | -0.36 | -0.123 | 1.02 | 0.0586 (inactive) | -0.672 | -0.716 (inactive) | -0.465 (inactive) | -0.393 (inactive) | -0.334 (inactive) | 0.254 | -0.898 (inactive) | -0.363 (inactive) | -0.316
5 | NC(=O)N1C(=O)C2C(C1=O)C1C=C(CCCO)C2C(c2cccs2)N1Cc1cc2c(cc1Br)OCO2 (stereo not given) | -0.25 | -0.477 (inactive) | -0.584 (inactive) | 0.424 (inactive) | -0.298 (inactive) | 1.13 | -0.0983 | -0.164 | 0.279 | 0.0313 | 0.0978 (inactive) | 0.254 | 17.7 (active) | 2.3 (inactive) | 0.865 (inactive) | 0.872 (inactive) | 0.413 | -0.848 (inactive) | -0.662 (inactive) | -1.1
